# Source: PubChem BioAssay
# The source made the active and inactive calls.
# What was measured:
# [1] = compounds binding Alexa647 anti-His antibody – biochemical, small-molecule microarray, 635 nm fluorescence, artefact control for SMM control protein annotation, primary screen (AID 1128); conditions: higher = more signal;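 further: score merges feature fluorescence with signal-to-noise for each printed compound spot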
# [2] = system: Human papillomavirus type 1a E7 protein (residues 1-88); assay: HPV1a E7 small-molecule binders, primary screen, biochemical, small-molecule microarray, residues 1-88, 635 nm (AID 1129); conditions: small-molecule microarray binding, fluorescence 635 nm; higher = more signal
# [3] = molecular target: Focal adhesion kinase 1 (Homo sapiens) (UniProt Q05397); assay: PTK2 protein binding on printed compound slides – biochemical, small-molecule microarray, 635/667 nm fluorescence, BSA, DTT, primary screen (AID 1130); conditions: 635 nm fluorescence, higher = more signal;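 further: composite of spot emission at 667 nm and signal to noise over triplicate slides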
# [4] = system: Fibrinogen (Alexa647-labelled); assay: Alexa647-fibrinogen binding to printed small molecules – biochemical, small-molecule microarray, 635/667 nm fluorescence, artefact control for SMM control-protein annotation, profiling panel (AID 1131); conditions: fibrinogen-A647 binding fluorescence, higher = more signal;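 further: z-score merges 667 nm fluorescence with per-spot signal-to-noise over triplicate slides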
# [5] = molecular target: Follistatin (Homo sapiens) (UniProt P19883); assay: FST protein binding to printed compounds – biochemical, small-molecule microarray, 635/667 nm fluorescence, primary screen (AID 1132); conditions: 635 nm fluorescence, higher = more signal
# [6] = molecular target: Fibroblast growth factor 2 (Homo sapiens) (UniProt P09038); assay: basic fibroblast growth factor binding to printed compounds – biochemical, small-molecule microarray, 635/667 nm fluorescence, primary screen (AID 1133); conditions: FGF2, fluorescence 635/667, higher = more signal
# [7] = JC-1 mitochondrial potential readout, lung cancer cells – cell-based, A549, JC-1 fluorescence, basal, 24 h, 100 nL, profiling panel (AID 1138); conditions: higher = more signal;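 further: A549 lung adenocarcinoma cells under basal conditions with no added stimulus; test concentration not given here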
# [8] = system: Lefty1; assay: Lefty1 protein binding to printed compounds – biochemical, small-molecule microarray, 635/667 nm fluorescence, primary screen (AID 1139); conditions: fluorescence 635/667, higher = more signal
# [9] = system: wheat germ agglutinin (Triticum aestivum), Alexa647-labelled; assay: Alexa647-WGA lectin binding to printed small molecules – biochemical, small-molecule microarray, 635/667 nm fluorescence, artefact control for SMM control-protein annotation, profiling panel (AID 1140); conditions: WGA-A647 binding, 635 nm fluorescence, higher = more signal;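 further: score merges 667 nm feature emission with signal to noise over triplicate slides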
# [10] = molecular target: Luciferin 4-monooxygenase (Photinus pyralis) (UniProt P08659); assay: inhibition of purified Photinus pyralis luciferase – biochemical, luminescence, purified enzyme, 2006 set, primary screen (AID 1141); conditions: purified firefly luciferase, SteadyGlo luminescence, 30 min; higher = more signal, called active from +8 up or from −8 down;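 further: cell-free assay with purified firefly luciferase at 100 ng per well in PBS; test concentration not given here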
# Luciferin 4-monooxygenase (Photinus pyralis), sequence (P08659 whole entry, looked up): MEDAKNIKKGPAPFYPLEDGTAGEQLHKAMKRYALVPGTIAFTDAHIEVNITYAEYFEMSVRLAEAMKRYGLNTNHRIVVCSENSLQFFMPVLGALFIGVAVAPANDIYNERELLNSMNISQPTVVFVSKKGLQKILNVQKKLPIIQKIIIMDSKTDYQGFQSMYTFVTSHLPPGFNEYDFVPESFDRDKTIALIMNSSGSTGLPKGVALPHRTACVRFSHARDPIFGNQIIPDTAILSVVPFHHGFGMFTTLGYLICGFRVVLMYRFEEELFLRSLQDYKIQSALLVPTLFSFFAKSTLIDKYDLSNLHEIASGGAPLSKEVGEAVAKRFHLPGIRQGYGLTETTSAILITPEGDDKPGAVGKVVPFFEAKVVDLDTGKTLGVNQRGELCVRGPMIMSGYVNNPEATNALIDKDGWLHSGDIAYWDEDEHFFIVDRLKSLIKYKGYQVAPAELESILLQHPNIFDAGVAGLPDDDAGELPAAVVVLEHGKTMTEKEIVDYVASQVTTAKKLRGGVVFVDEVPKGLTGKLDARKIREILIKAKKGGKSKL
# Follistatin (Homo sapiens), sequence (P19883 whole entry, looked up): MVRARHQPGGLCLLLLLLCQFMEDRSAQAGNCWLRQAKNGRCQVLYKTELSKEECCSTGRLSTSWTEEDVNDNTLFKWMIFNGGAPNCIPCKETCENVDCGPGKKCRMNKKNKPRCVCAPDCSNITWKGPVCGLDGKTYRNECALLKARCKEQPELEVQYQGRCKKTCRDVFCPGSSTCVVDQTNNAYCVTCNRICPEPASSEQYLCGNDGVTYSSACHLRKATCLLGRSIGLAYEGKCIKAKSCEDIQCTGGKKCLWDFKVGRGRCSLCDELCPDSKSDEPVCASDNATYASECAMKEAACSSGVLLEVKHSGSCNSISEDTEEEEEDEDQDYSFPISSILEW
# Focal adhesion kinase 1 (Homo sapiens), sequence (Q05397 whole entry, looked up): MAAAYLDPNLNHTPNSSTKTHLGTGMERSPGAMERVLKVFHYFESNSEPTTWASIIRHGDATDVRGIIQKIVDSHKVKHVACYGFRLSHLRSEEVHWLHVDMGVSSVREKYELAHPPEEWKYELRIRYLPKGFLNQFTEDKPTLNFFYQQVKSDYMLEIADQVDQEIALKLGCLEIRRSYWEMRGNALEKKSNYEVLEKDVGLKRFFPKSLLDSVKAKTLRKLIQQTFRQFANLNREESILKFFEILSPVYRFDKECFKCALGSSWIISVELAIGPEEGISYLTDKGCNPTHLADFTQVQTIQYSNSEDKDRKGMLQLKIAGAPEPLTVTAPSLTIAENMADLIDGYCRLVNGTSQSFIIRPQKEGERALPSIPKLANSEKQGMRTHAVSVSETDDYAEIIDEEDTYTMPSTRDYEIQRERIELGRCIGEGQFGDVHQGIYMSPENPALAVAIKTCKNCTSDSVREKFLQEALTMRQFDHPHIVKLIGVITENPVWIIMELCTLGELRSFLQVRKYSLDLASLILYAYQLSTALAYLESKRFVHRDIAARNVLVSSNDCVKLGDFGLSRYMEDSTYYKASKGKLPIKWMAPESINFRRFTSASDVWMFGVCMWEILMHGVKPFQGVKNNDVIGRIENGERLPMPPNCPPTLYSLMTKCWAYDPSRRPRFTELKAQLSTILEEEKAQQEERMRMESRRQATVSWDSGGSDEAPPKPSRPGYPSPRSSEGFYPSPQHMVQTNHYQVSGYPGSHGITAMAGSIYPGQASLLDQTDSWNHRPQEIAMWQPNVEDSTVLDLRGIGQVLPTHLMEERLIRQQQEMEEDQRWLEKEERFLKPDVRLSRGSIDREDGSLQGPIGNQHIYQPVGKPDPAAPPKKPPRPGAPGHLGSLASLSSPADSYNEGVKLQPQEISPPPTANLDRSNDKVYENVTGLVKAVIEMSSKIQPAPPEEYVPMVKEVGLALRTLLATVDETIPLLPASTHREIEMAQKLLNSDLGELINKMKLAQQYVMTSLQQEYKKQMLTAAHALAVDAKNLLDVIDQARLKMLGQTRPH
# Fibroblast growth factor 2 (Homo sapiens), sequence (P09038 whole entry, looked up): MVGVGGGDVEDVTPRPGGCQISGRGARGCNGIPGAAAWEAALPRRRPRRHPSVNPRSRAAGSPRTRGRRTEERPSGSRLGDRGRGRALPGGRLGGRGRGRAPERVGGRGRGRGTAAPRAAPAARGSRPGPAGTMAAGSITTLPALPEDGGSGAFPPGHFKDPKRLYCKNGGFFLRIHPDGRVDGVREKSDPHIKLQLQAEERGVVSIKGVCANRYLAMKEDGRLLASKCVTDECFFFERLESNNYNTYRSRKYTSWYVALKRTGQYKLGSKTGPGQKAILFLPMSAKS
Structure (SMILES),composite z-score [1],composite z-score [2],composite z-score [3],composite z-score [4],composite z-score [5],composite z-score [6],z-score [7],composite z-score [8],composite z-score [9],z-score [10]
C=C(CCCC)/C(=C/C[C@@H](OC(=O)c1ccncc1)c1ccc(CO)o1)c1cnc2ccccc2c1,1.24,0.723,1.64,0.878,1.46,1.69,0.146,1.65,1.22,-3.5 (inactive)
O=C1C[C@@](C(=O)NC2CC2)(c2ccc([N+](=O)[O-])cc2)[C@@H](c2ccc(CO)cc2I)N1CC12CC3CC(CC(C3)C1)C2,-0.317,1.18,0.32,0.751,1.07,0.718,-0.558,1.15,0.793,-0.318 (inactive)
CO[C@H]1O[C@H](CO)[C@@H](OC(=O)Nc2ccc3c(c2)OCO3)[C@H](OC(=O)Nc2ccccc2)[C@@H]1OC(=O)Nc1ccccc1,1.79,1.22,1.02,0.968,1.41,1.83,0.187,0.823,0.497,-0.899 (inactive)
COC(=O)[C@@]1(Cc2ccc(OC)cc2)[C@H]2c3cc(C(=O)N(C)C)n(CCc4ccc(OC)c(Br)c4)c3C[C@H]2CN1C(=O)c1ccccc1,2.28,1.23,2.29,0.891,0.85,-0.763,0.37,-0.545,1.37,0.253 (inactive)
C=C(COC)/C(=C/C[C@@H](OC(=O)c1ccncc1)c1ccc(OCCO)cc1)c1cc(C(=O)OC)ccc1OC,2.06,1.21,1.21,0.791,0.59,0.334,2.2,0.716,1.3,-2.22 (inactive)
O=C(N1CCCCC1)[C@@]1(CCS(=O)(=O)c2ccccc2)N=C(c2ccc(OCCCO)cc2)O[C@H]1c1ccccc1,1.9,1.26,0.556,0.328,1.25,-0.0973,0.216,-0.0953,0.0324,-1.32 (inactive)
CN(C)C(=O)[C@@]1(Cc2ccccc2N=[N+]=[N-])N=C(c2ccc(OCCCO)cc2)O[C@H]1c1ccccc1CN=[N+]=[N-],2.23,1.23,1.02,0.831,1.21,0.512,2.31,0.633,1.45,-1.92 (inactive)
CCN1C(C)=C(C(=O)OC)[C@@H](c2ccccc2)N2C(=O)[C@@]3(C(=O)OC)O[C@@]12[C@@H]1C(=O)N(c2ccccc2)C(=O)[C@@H]13,1.44,0.678,0.231,0.389,0.462,1.51,0.507,1.27,0.238,-0.569 (inactive)
C=CCN1C(=O)[C@@]2(O[C@@H](CCn3cc([C@H](O)c4ccccc4)nn3)[C@H]([Si](C)(C)c3ccc(OC)cc3)[C@H]2C)c2cc(N3CCOC3=O)ccc21,1.34,1.16,0.533,-0.285,0.0302,0.0085,0.899,-0.192,-0.605,-0.731 (inactive)
[N-]=[N+]=NCc1ccccc1C[C@@]1(C(=O)O)N=C(c2ccc(OCCCO)cc2)O[C@@H]1c1ccccc1N=[N+]=[N-],1.36,1.22,0.581,1.02,0.622,-0.316,0.376,0.42,0.415,-8.1 (active)
COc1ccc([Si](C)(C)[C@H]2[C@H](CC(=O)N(CCO)Cc3ccccc3)O[C@@]3(C(=O)N(C)c4ccccc43)[C@@H]2C)cc1,1.62,1.08,0.711,-0.0177,1.06,1.01,1.61,1.11,-0.0039,0.59 (inactive)
COCCOC(=O)N1C(=O)[C@@]2(c3cc(C#CCNC(N)=O)ccc31)[C@H](c1ccc(OCCO)cc1)N1[C@H](c3ccccc3)[C@H](c3ccccc3)OC(=O)[C@H]1[C@@H]2C(=O)Nc1nc2ccccc2s1,0.0799,-0.393,0.0616,0.398,1.28,0.779,-2.32,0.83,0.755,-3.42 (inactive)
CCCNC(=O)[C@@]1(Sc2ccc(C)cc2)CC(=O)N(Cc2ccccc2Cl)[C@@H]1c1ccc(CO)cc1,1.12,1.15,0.29,0.789,1.42,1.6,1.02,1.19,1.18,-0.0629 (inactive)
O=C1O[C@@H](c2ccccc2)[C@@H](c2ccccc2)N2[C@@H](c3ccc(OCCO)cc3)[C@]3(C(=O)Nc4ccc(C#CCCO)cc43)[C@@H](C(=O)N3CCN(c4ncccn4)CC3)[C@H]12,0.468,1,0.341,0.941,1.34,0.331,-0.0856,0.635,1.2,0.47 (inactive)
C=C(CCCC)C(=O)CC[C@@H](OC(C)=O)c1ccccc1OCCO,-0.848,-0.806,-0.523,-1.75,-0.245,-0.508,0.846,-0.0521,-0.788,-1.33 (inactive)
CC(C)N1CC=CC23O[C@@H]4/C=C\CCCOC(=O)C4[C@H]2C(=O)N(CCCCCO)[C@@H]3C1=O (stereo not given in full),-2.21,-1.79,-0.925,-3.13,-1.15,-1.03,3.68,-1.52,-1.78,-1.32 (inactive)

Structure (SMILES),composite z-score [1],composite z-score [2],composite z-score [3],composite z-score [4],composite z-score [5],composite z-score [6],z-score [7],composite z-score [8],composite z-score [9],z-score [10]
CCOC(=O)C[C@H]1[C@H](OC(=O)Cc2ccc3c(c2)OCO3)[C@@H](NC(=O)c2ccc3ccccc3c2)c2cc(OCCCO)ccc2N1C(=O)Cc1ccc(OC)cc1,-0.708,0.836,0.211,0.561,0.413,0.441,0.751,0.55,0.353,-0.953 (inactive)
C=CC[C@]1(C(=O)OC)N=C(c2ccc(OCCCO)cc2)O[C@H]1c1ccccc1CN=[N+]=[N-],1.39,0.731,0.5,-0.268,0.286,0.172,1.22,-0.525,0.605,-4.54 (inactive)
COC(=O)[C@@]1(Cc2ccccc2)[C@H]2c3cc(C(=O)N4CCCC4)n(CCN4CNCC4=O)c3C[C@H]2CN1C(=O)c1ccccc1,0.361,1.21,1.72,0.728,0.257,-0.709,0.791,-0.0783,0.342,2.42 (inactive)
C=CCN1C(=O)[C@]2(O[C@H](CCn3cc(CCO)nn3)[C@@H]([Si](C)(C)c3ccc(OC)cc3)[C@@H]2C)c2cc(NC(=O)c3ccc(OC)cc3)ccc21,0.94,1.14,0.611,0.708,1.35,1.2,2.37,1.01,0.816,-2.28 (inactive)
O=C1OCCC=C[C@H]2OC34C=CCN(Cc5ccccc5)C(=O)[C@H]3N(CCO)C(=O)[C@@H]4C12 (stereo not given in full),-0.954,-1.18,-0.616,-1.89,-1.21,-0.379,0.252,-0.705,-2.09,-0.678 (inactive)
CO[C@H]1COC(=O)[C@@H](OCc2ccccc2)C=C[C@H](C)[C@@H](OC)COC(=O)[C@H](OCc2ccccc2)C=C[C@@H]1C,-0.12,-0.0882,0.104,-0.305,0.266,0.552,1.99,0.67,-0.244,-1.99 (inactive)
C#CCCCON=C1C[C@@H](O)[C@@H](O)[C@@H]2[C@@H]3C(=O)N(Cc4ccc5c(c4)OCO5)C(=O)[C@@H]3CC[C@@H]12,2.73,0.226,-0.0967,0.903,0.669,0.0999,0.505,0.847,1.14,0.76 (inactive)
COc1cc(CO)cc(I)c1O[C@H]1C=C(C(=O)NCCO)C[C@@H](N(CC2CCCCC2)C(=O)c2cc3ccccc3oc2=O)[C@@H]1O,0.309,0.238,-0.071,1.02,0.175,1.17,0.272,0.275,0.516,-0.462 (inactive)
C=C(CCCC)C(=O)CC[C@@H](OC(=O)c1cccnc1)c1cccc(OCCO)c1,0.419,-0.411,0.533,0.314,0.674,1.14,3.35,0.779,0.59,-3.06 (inactive)
CO[C@H]1COC(=O)[C@H](C)COC(=O)[C@H](Cc2ccccc2)NC(=O)CC=C[C@H]1C,-0.384,-1.55,0.195,-1.04,1.42,0.807,1.71,1.16,-1.5,-1.14 (inactive)
O=C1O[C@H](c2ccccc2)[C@H](c2ccccc2)N2[C@H]1[C@@H](C(=O)Nc1nc3ccccc3s1)[C@]1(C(=O)Nc3ccc(C#CC4(O)CCCCCC4)cc31)[C@H]2c1ccc(O)cc1,1.71,1.2,0.164,1,1.29,1.31,-2.35,0.666,0.856,-1.27 (inactive)
COc1ccc(CCN2C(=O)[C@@]3(c4ccc([N+](=O)[O-])cc4)CC(=O)N(CC45CC6CC(CC(C6)C4)C5)[C@@H]3c3ccc(CO)cc32)cc1,0.286,0.415,0.38,0.138,0.572,-0.0451,1.15,-0.531,-0.0366,-0.736 (inactive)
CCN1C(C)=C(C(=O)OC)[C@@H](c2ccccc2)N2C(=O)[C@](O)(C(=O)OC)[C@@H](c3ccccc3)C(C(=O)c3ccccc3)=C12,0.0774,0.778,0.0079,0.983,0.411,0.411,1.58,0.717,0.593,-1.2 (inactive)
C=CC[C@@]12N=C(c3ccc(OCCCO)cc3)O[C@@H]1c1ccccc1CN(Cc1ccccc1)C2=O,2.93,1.18,1.05,0.639,1.33,0.761,-0.309,0.239,0.65,-1.79 (inactive)
Cc1ccc(S[C@]2(C(=O)NCCCN(C)C)CC(=O)N(C3CCCCC3)[C@@H]2c2ccc(CO)cc2I)cc1,0.731,-0.171,-0.471,-1.32,-0.351,-0.29,3.41,-0.695,-1.54,-1.38 (inactive)
Cc1ccc(S(=O)(=O)N[C@H]2COC(=O)CC=C[C@H](C)COC(=O)N[C@@H](C)C(=O)CC=C[C@@H]2C)cc1,-0.45,-0.368,-0.502,-0.446,0.953,1.43,0.204,1.65,-0.557,-0.537 (inactive)
